Compounds without any hit were thinned out: in the full panel of roughly 83,000, 20% have a hit.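 96-well plates, one dose, 48 hours. Percent growth reported; active if below 10.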 Unmarked numbers belong to inactive results. Activity calls are given as the source filed them.

Test systems include SK-MEL-2 melanoma; EKVX NSCLC; SN12C renal; UO-31 renal; TK-10 renal; ACHN renal; CAKI-1 renal; A498 renal; CCRF-CEM leukemia; MOLT-4 leukemia; SR leukemia; RPMI-8226 leukemia; OVCAR-5 ovarian; OVCAR-4 ovarian; SK-OV-3 ovarian; IGROV1 ovarian; OVCAR-3 ovarian; HS 578T breast; NCI/ADR-RES ovarian; OVCAR-8 ovarian.
What all share (experiment): NCI-60 one-dose screen, 48 h (100 = growth as untreated, 0 = no growth, -100 = all killed)
Holding throughout (details): 10 µM

For the compound `COc1ccc(NC(=O)C2CC3C=CC2C3)c([N+](=O)[O-])c1` (stereo not drawn), the growth in the experiment with SK-MEL-2 melanoma is 104%; in the experiment on EKVX NSCLC, 101%; in the experiment on SN12C renal it was 91.6%; in the experiment on UO-31 renal, 92.4%; in the experiment on TK-10 renal, 109%; with ACHN renal, 98.4%. Moreover, the growth with CAKI-1 renal was 92.6%; with A498 renal, 103%; with CCRF-CEM leukemia, 95.6%; in the experiment on MOLT-4 leukemia it was 86.8%; in the experiment on SR leukemia it was 85.4%; with RPMI-8226 leukemia, 104%. The growth in the experiment with OVCAR-5 ovarian was 96.5%; in the experiment with OVCAR-4 ovarian it was 92.7%; in the experiment with SK-OV-3 ovarian, 102%; in the experiment with IGROV1 ovarian, 108%; in the experiment on OVCAR-3 ovarian, 99.4%; in the experiment with HS 578T breast it was 95.4%. Also, in the experiment on NCI/ADR-RES ovarian, the growth is 97.6%.
Consider `C=CCN(CC=C)C(=O)[C@H](CC)[C@@H]1CC[C@@H](C)[C@@H]([C@H](C)[C@@H](O)[C@@H](C)C(=O)[C@H](CC)C2O[C@]3(C=CC(=O)[C@]4(CC[C@@](C)([C@H]5CC[C@](O)(CC)[C@H](C)O5)O4)O3)[C@H](C)C[C@@H]2C)O1` (stereo partly drawn), for which the growth was 22.1% in the experiment with SK-MEL-2 melanoma; 12.8% in the experiment on EKVX NSCLC; 19.8% in the experiment with SN12C renal; 0.66% (active) in the experiment on UO-31 renal; 35.5% with TK-10 renal; 5.47% (active) with ACHN renal. Besides, the growth with CAKI-1 renal was 13.7%; with A498 renal it was 22.2%; in the experiment on MOLT-4 leukemia, 28.8%; in the experiment with SR leukemia it was 49.1%; in the experiment with RPMI-8226 leukemia, -23% (active); in the experiment on OVCAR-8 ovarian, 32.4%. In addition, the growth in the experiment on OVCAR-5 ovarian is 32.8%; in the experiment with OVCAR-4 ovarian, 42.7%; with SK-OV-3 ovarian, 41%; with IGROV1 ovarian it was 43.5%; with OVCAR-3 ovarian, 29.8%; in the experiment on HS 578T breast, 33.9%. Besides, the growth in the experiment with NCI/ADR-RES ovarian is 16.8%.
As to `CCOC(=O)C1C(C(=O)OCC)C2C(=O)C3C(C(=O)OCC)C(C(=O)OCC)C3C(=O)C12` (stereo not drawn), the growth is 115% in the experiment with SK-MEL-2 melanoma; 96.3% with EKVX NSCLC; 94.2% in the experiment on SN12C renal; 94.8% in the experiment with UO-31 renal; 112% in the experiment on TK-10 renal; 98.8% with ACHN renal. The growth in the experiment on CAKI-1 renal is 101%; with A498 renal it was 102%; with CCRF-CEM leukemia, 102%; with MOLT-4 leukemia it was 106%; with SR leukemia it was 117%; in the experiment with RPMI-8226 leukemia, 101%. Besides, the growth with OVCAR-8 ovarian is 104%; in the experiment with OVCAR-5 ovarian, 108%; with SK-OV-3 ovarian, 109%; with IGROV1 ovarian it was 118%; in the experiment on OVCAR-3 ovarian it was 114%; in the experiment with HS 578T breast, 108%. The growth in the experiment with NCI/ADR-RES ovarian is 56%.
On to `C=CCn1c(SCC(=O)Nc2ccc(C(=O)/C=C/c3cc(OC)c(OC)c(OC)c3)cc2)nnc1-c1cc(-c2ccc(Cl)cc2)nc2ccccc12`, for which the growth is 103% with SK-MEL-2 melanoma; 86.4% in the experiment with EKVX NSCLC; 86.8% with SN12C renal; 57.1% with UO-31 renal; 113% in the experiment with TK-10 renal; 86.1% in the experiment on ACHN renal. The growth in the experiment with CAKI-1 renal is 67.2%; with A498 renal, 80.6%; with MOLT-4 leukemia it was 52.6%; in the experiment on SR leukemia it was 62%; in the experiment on RPMI-8226 leukemia it was -16.3% (active); in the experiment with OVCAR-8 ovarian, 52.1%. In addition, the growth in the experiment with OVCAR-5 ovarian was 97.6%; with OVCAR-4 ovarian, 87.9%; in the experiment on SK-OV-3 ovarian, 87.1%; in the experiment on IGROV1 ovarian, 88.4%; in the experiment with OVCAR-3 ovarian, 97.3%; in the experiment with HS 578T breast, 83.7%.
Regarding `CCC(CC)n1c(C)cc(=O)n1C(CC)CC`, the growth in the experiment on SK-MEL-2 melanoma is 111%; with EKVX NSCLC, 113%; in the experiment on SN12C renal, 105%; in the experiment on UO-31 renal, 115%; in the experiment on TK-10 renal, 109%; with ACHN renal it was 101%. Moreover, the growth is 97.6% in the experiment with CAKI-1 renal; 116% with A498 renal; 107% with CCRF-CEM leukemia; 103% in the experiment with MOLT-4 leukemia; 118% in the experiment on SR leukemia; 106% with RPMI-8226 leukemia. Also, the growth in the experiment with OVCAR-8 ovarian is 104%; in the experiment with OVCAR-5 ovarian it was 99.4%; in the experiment on SK-OV-3 ovarian, 104%; in the experiment on IGROV1 ovarian it was 140%; in the experiment with OVCAR-3 ovarian, 113%; in the experiment on HS 578T breast, 110%. Further, in the experiment with NCI/ADR-RES ovarian, the growth is 107%.
In the case of `COc1ccc(/C=C2\CCCC3=C2N=C2SC(C)=CN2C3c2ccc(OC)cc2)cc1` (stereo not drawn), the growth in the experiment on SK-MEL-2 melanoma is 98.6%; in the experiment on EKVX NSCLC, 99.4%; with SN12C renal, 104%; in the experiment on UO-31 renal, 82.1%; in the experiment on TK-10 renal, 116%; in the experiment on ACHN renal it was 106%. In addition, the growth is 96.4% with CAKI-1 renal; 76.8% in the experiment on A498 renal; 104% in the experiment with CCRF-CEM leukemia; 103% in the experiment on MOLT-4 leukemia; 100% in the experiment on SR leukemia; 71.2% with RPMI-8226 leukemia. Also, the growth with OVCAR-8 ovarian was 95.2%; with OVCAR-5 ovarian it was 105%; with SK-OV-3 ovarian, 101%; with IGROV1 ovarian, 111%; in the experiment on OVCAR-3 ovarian, 102%; in the experiment with HS 578T breast it was 91%. In addition, in the experiment with NCI/ADR-RES ovarian, the growth is 96.3%.

Values taken from PubChem BioAssay (NCI).
